Out of some 330,000 compounds screened, about 4,400 (1.3%) were called active. Only a selection was taken, and actives are over-represented in it overall. Unmarked numbers belong to inactive results.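 Rule for the calls: active = growth inhibition of the mutant yeast at or above 50%; inactive = the rest.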
Assay: growth inhibition of tim23-1 ts yeast – luminescence, uHTS, primary screen (AID 463212);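 note: temperature-sensitive mutant grown at 25 °C; plate controls were DMSO-treated mutant yeast for no effect and medium wells lacking yeast for full effect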
Settings: S. cerevisiae tim23-1 growth, BacTiter-Glo luminescence, 24 h; at 20 µM; active compounds read high

Compound | inhibition
CCCc1cc(=O)[nH]c(SCC(=O)N2C(C)CCCC2C)n1 (stereo not drawn) | 0.431%
Cc1cccc(NC(=S)Nc2ccc(Cl)c(Cl)c2)c1 | 60.8% (active)
CCOc1ccc(C(=O)Nc2cccc(SC)c2)cc1 | 10.1%
COc1cc(OC)cc(-c2cc3nc(C4CCN(C(=O)OC(C)(C)C)CC4)cc(=O)n3[nH]2)c1 | 7.61%
O=C(Nc1nn(Cc2ccccc2F)cc1Br)c1cccs1 | 17.3%
COc1cc(C2CC(=O)Oc3cc(OC)c(OC)c(OC)c32)cc(OC)c1OC (stereo not drawn) | 27.3%
COC(=O)c1c(NC(=O)c2ccc(S(=O)(=O)N3CCOCC3)cc2)sc2c1CCN(C(C)C)C2 | 8.38%
Cc1cc(O)c(C(=O)/C=C/c2c(F)c(F)c(F)c(F)c2F)c(=O)o1 | 19.1%
O=c1nc2s/c(=C\c3ccco3)c(=O)n2nc1Cc1ccccc1 | 65.5% (active)
Cc1ccc(OC(=O)c2cncc(Br)c2)c(C)c1 | 14.1%
Oc1ccccc1CNc1ncc(Br)cc1Br | 45.5%
COc1ccc(C(=O)CC(=O)c2ccc(C)cc2)c(O)c1 | 29.8%
CCCC(C)c1nnc(NC(=O)C2CC(=O)N(c3ccc(OCC)cc3)C2)s1 (stereo not drawn) | 16%
CC1CCC2(CC1)NC(=O)N(Cc1nnc(-c3cccs3)o1)C2=O (stereo not drawn) | 8.03%
Cc1ccc(NC(=O)c2nc[nH]c2C(=O)N2CCCCC2)c(C(=O)c2ccccc2)c1 | 6.29%
CNC(=O)/C(C#N)=C/c1c(F)cccc1Cl | 75.8% (active)
O=C(NC(=S)Nc1cccc2c(O)cccc12)c1cccc(Br)c1 | 68.6% (active)
Oc1c(Cl)cc(Cl)c(Cl)c1Cc1c(O)c(Cl)cc(Cl)c1Cl | 94.9% (active)
CC(Sc1nc2cc(Cl)ccc2s1)C(=O)Nc1ccc2c(c1)OCO2 (stereo not drawn) | 32%
COc1ccc(CCNC(=O)C2CCCN(Cc3nc(-c4cccc(Cl)c4)oc3C)C2)cc1OC (stereo not drawn) | 7.77%
CCCn1c(=O)c(C(=O)Nc2cc(C)ccn2)c(O)c2ccccc21 | 13.4%
O=C(Nc1cc(S(=O)(=O)N2CCOCC2)ccc1N1CCOCC1)c1c(F)cccc1Cl | 14.4%
CCC1(CC)NC(=O)N(Cc2nc3ccccc3s2)C1=O | 21.9%
Cc1ccc(-c2csc(NCCc3nc4cc(Cl)c(Cl)cc4n3CCOCCO)n2)cc1 | 25.4%
O=C(O)c1ccc(/C=N/NC(=S)NCc2ccccc2)cc1 | -1.86%

Compound | inhibition
O=C(CN1C(=O)C2C3C=CC(C3)C2C1=O)NCC1COc2ccccc2O1 (stereo not drawn) | 18.2%
Cc1noc(C)c1-c1ccc2ncnc(NC(C)c3ccco3)c2c1 (stereo not drawn) | 5.06%
COc1ccc(NC(=O)Nc2cccc3cccnc23)cc1 | 58.6% (active)
Clc1ccc(C2CC(c3cccs3)n3ncnc3N2)cc1Cl (stereo not drawn) | 50.5% (active)
Cc1ccc(C(=O)/C=C/c2c(C)nn(-c3ccccc3)c2Cl)cc1 | 36.5%
O=C(NC1CC2CCCC(C1)N2C(=O)N1CCCCC1)C1CCCCC1 (stereo not drawn) | 19.4%
Cc1ccccc1CSc1nnc(Cn2c(=O)sc3ccccc32)n1C | 18.7%
Cc1cccc(N(C)C(=O)c2cc3c(=O)[nH]c4ccc(C)cc4c3s2)c1 | 6.52%
Cc1ccccc1OCC(=O)Nc1ccc(N2CCN(C(=O)C(C)C)CC2)c(Cl)c1 | 52.8% (active)
COc1cc(/C=N/Nc2nc3ccccc3s2)ccc1O | 51.9% (active)
CC1CC2=C(CC1/C=N/NC(N)=S)C(C)(C)CCC2 (stereo not drawn) | 50.5% (active)
COc1ccc(C2/C(=C(/O)c3ccccc3)C(=O)C(=O)N2C)c(OC)c1 (stereo not drawn) | 12%
C[C@@H]1C(c2ccc(F)cc2)=NN(c2ccc(Br)cc2)[C@H]1C(=O)N1CCOC1=O | 61.2% (active)
Cc1ccc(CNC(=O)Cn2cnc(S(=O)(=O)N3CCCCC3)c2)o1 | -6.13%
Nc1nonc1-n1nnc(C(=O)N/N=C/c2c[nH]c3ccccc23)c1-c1ccccc1 | 14.8%
CCc1ccc(C(=O)NC(=S)Nc2ccccc2N2CCOCC2)cc1 | 53.9% (active)
O=C(CSc1ncn[nH]1)Nc1ccc(Br)cc1Br | -3%
COc1cc(OC)c(C(=S)N2CCCC2)cc1OC | 11.7%
C(=N\Nc1ccc2ccccc2n1)/c1ccc2c(c1)OCO2 | 18.7%
COc1ccccc1NC(=O)c1ccc(N2CC3CC(C2)c2cccc(=O)n2C3)c(NC(=O)c2cccnc2)c1 (stereo not drawn) | -0.075%
CCCc1nc2c(c(=O)c3ccccc3n2C)c(=O)n1C1CCCCCC1 | 59.8% (active)
O=C(Nc1ccccc1)/C(=C\c1ccco1)NC(=O)c1ccco1 | 17%
CCCCOc1ccc(CON(C(C)=O)C(C)=O)cc1Cl | 27%
NS(=O)(=O)c1ccc(CCNC(=O)NC2CCCCC2)cc1 | 8.17%
Cc1cccc(C(C)C)c1NC(=O)COC(=O)C1CC(=O)N(Cc2ccccc2)C1 (stereo not drawn) | -6%

Compound | inhibition
O=C1Cc2ccccc2Sc2ccc(Cl)cc21 | 28.6%
COc1cc2ccccc2cc1C(=O)N1CCOCC1 | 22.5%
O=C(O)c1cc(S(=O)(=O)N2CCCCCC2)c(Cl)cc1Cl | 8.13%
Cc1cc(OC(=O)c2c(Cl)cccc2Cl)nc(C)n1 | 23.1%
CCCCN1C(=O)CC(N2CCOCC2)C1=O (stereo not drawn) | -1.61%
CCCc1c(C(=O)O)cnn1-c1ccc(Cl)cc1 | 13.8%
O=C(Nc1ccc(N2CCOCC2)cc1)c1ccc2c(c1)OCO2 | 10.9%
COc1ccc(C(=O)Nc2ccccc2C(=O)N/N=C/c2ccccc2OC)cc1 | 78.3% (active)
O=Cc1cn(-c2ccccc2)nc1-c1ccccn1 | 58.8% (active)
CN1CCN(C(=O)c2ccc(-c3ccc(Br)cc3)o2)CC1 | 4.87%
CN(C)NC(=O)c1csnc1-c1c(Cl)cccc1Cl | -15.4%
CCc1noc(C)c1C(=O)N1CCCC(N2CCN(c3ccc(F)cc3)CC2)C1 (stereo not drawn) | -9.74%
CCCc1[nH]nc2c1C(c1ccc(Br)s1)C(C#N)=C(N)O2 (stereo not drawn) | 86.6% (active)
NS(=O)(=O)c1ccc(NC(=S)NC(=O)c2cccc(Br)c2)cc1 | 28.3%
O=C(COC(=O)/C=C/c1cn(-c2ccccc2)nc1-c1cccnc1)Nc1ccc(Cl)cc1Cl | 20.1%
Cc1cc(=O)oc(C)c1C(=O)NC1CC(C)(C)NC(C)(C)C1 | 13.7%
C/C(=N/NC(=O)c1cc(Cl)ccc1O)C12CC3CC(CC(C3)C1)C2 | 54.5% (active)
CC(=O)NC1CCN(CC(=O)Nc2nccs2)CC1 | 8.15%
CC(=C/c1ccccc1)/C=N/NC(=O)c1cc(C)oc1C | -0.867%
Cc1c(NC(=O)c2cc(-c3ccc(Cl)s3)nc3ccccc23)c(=O)n(-c2ccccc2)n1C | 25.7%
Cc1cc(N2CCOCC2)nc2ccc(NC(=S)N3CCN(Cc4ccccc4)CC3)cc12 | 7.08%
COc1ccc(OC)c(NC(=O)CN(Cc2ccc(Cl)cc2)S(C)(=O)=O)c1 | 9.4%
Cn1c(=O)c(C(=O)Nc2ncccn2)c(O)c2ccccc21 | 60% (active)
CCCCN(CCCC)CC(O)Cn1c2ccccc2c(=O)c2ccccc21 (stereo not drawn) | 5.18%
CC[C@@H]1Cc2cc(O)ccc2C2=C1c1ccc(O)cc1C[C@H]2CC | -6.54%

Compound | inhibition
O=C(N/N=C\c1ccc(-c2ccc(Cl)c(Cl)c2)o1)C(=O)N1CCCC1 | -5.25%
CCCCc1nccn1CCn1ccnc1CCCC | 2.76%
CCCc1[nH]nc2c1C(c1ccc(OC)c(Cn3nc(C)c(Br)c3C)c1)C(C#N)=C(N)O2 (stereo not drawn) | 0.046%
COc1ccc(C(c2nnnn2C2CCCCC2)N2CCN(c3ccccc3F)CC2)cc1 (stereo not drawn) | 14.3%
CCN(CC(=O)Nc1cc(Cl)ccc1C)C(=O)CSCc1ccccc1 | 18.4%
COc1cccc(C2=CC(=O)C[C@H](c3ccc(OC)c(OC)c3)C2)c1 | 29%
Fc1ccccc1COc1ccccc1CNCc1ccncc1 | 3.21%
O=[N+]([O-])c1ccc2nc(-c3ccccn3)[nH]c2c1 | 46.5%
O=C1NC(c2ccccc2)Oc2ccccc21 (stereo not drawn) | 22.9%
Cc1cc(=O)cc(C)[nH]1 | 9.7%
O=C(/C=C/Sc1ncn[nH]1)c1ccc(Cl)cc1 | 74.3% (active)
C=CCn1c(=O)c(C(=O)Nc2ncccc2O)c(O)c2ccccc21 | 33.8%
O=C(Nc1ccc2oc(-c3ccccc3F)nc2c1)c1ccco1 | 57.8% (active)
O=C(NCc1ccccc1Cl)C1CCCO1 (stereo not drawn) | 3.86%
N/C(=N\OC(=O)Nc1ccc(Cl)c(Cl)c1)c1ncc(C(F)(F)F)cc1Cl | 73.9% (active)
O=C(COC(=O)c1cc[n+]([O-])cc1)Nc1ccc(Cl)c(C(F)(F)F)c1 | 5.05%
N/C(=N\OC(=O)CCc1ccccc1)c1ccc(Cl)cc1 | 73.6% (active)
COc1ccc(N=Nc2c(-c3ccc(OC)cc3)[nH]oc2=O)cc1 | 2.46%
CCC(=O)Nc1sc(C(=O)Nc2ccccc2)c(C)c1C(=O)OC | 32%
CN1CCN(C(CNS(=O)(=O)c2cccs2)c2cccnc2)CC1 (stereo not drawn) | 7.24%
O=C(Nc1nnc(CCOCCOCCc2nnc(NC(=O)c3ccco3)s2)s1)c1ccco1 | -4.68%
COc1ccc(C/C(N)=N/OC(=O)c2ccco2)cc1OC | 2.63%
O=C1OCCN1C(=O)[C@H]1[C@H](c2ccccc2)C(c2ccc(F)cc2)=NN1c1ccccc1 | 49.4%

Source: PubChem BioAssay AID463212 (Sanford-Burnham Center for Chemical Genomics, 2010)
